# Data from publication PMC7862700, “An all-to-all approach to the identification of sequence-specific readers for epigenetic DNA modifications on cytosine”.
# What was measured:
# Assay in all cases: DAPPL (digital affinity profiling via proximity ligation, sequencing); 10 mM Tris-HCl pH 7.5, 50 mM NaCl, 1 mM DTT, 4% glycerol, room temperature, 30 min; GST-TFs on glutathione beads, 16-mer random dsDNA library, 0.1% formaldehyde crosslink after washing; high values mean tight binding
# FEV = target: T1, FEV (Homo sapiens, UniProt Q99581 1-238); conditions: protein: recombinant; tags: N-terminal GST; dsDNA, one strand shown
# T1 sequence: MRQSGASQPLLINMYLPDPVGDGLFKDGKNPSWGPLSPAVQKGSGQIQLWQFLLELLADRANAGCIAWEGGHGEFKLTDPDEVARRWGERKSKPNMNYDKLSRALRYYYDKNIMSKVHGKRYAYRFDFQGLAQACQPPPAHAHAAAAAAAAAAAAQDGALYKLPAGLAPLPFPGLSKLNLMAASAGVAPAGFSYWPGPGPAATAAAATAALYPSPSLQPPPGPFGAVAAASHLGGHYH
# Method in brief: (§1)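 Beads coated with glutathione captured GST-fused human transcription factors that had been expressed in yeast, and the factors were then given DNA barcodes and pooled with a tag-only sample. The pools were incubated with 200 nmole of a random double-stranded 16-mer DNA library in Tris/NaCl/DTT/glycerol buffer for 30 min at room temperature, washed, crosslinked with 0.1% formaldehyde and proximity-ligated with BsaI/T4 ligase at 37 °C for 1 h. PCR amplification and Illumina NextSeq500 sequencing came last. Binding signal is each hexamer's read frequency for a factor divided by its frequency for the tag-only sample.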
# ETV5 = ETV5 (Homo sapiens, UniProt P41161 1-510); conditions: protein: recombinant; tags: N-terminal GST; dsDNA, one strand shown
# Method in brief: as §1
# HSF1 = HSF1 (Homo sapiens, UniProt Q00613 1-529); conditions: protein: recombinant; tags: N-terminal GST; chain copies: 3; dsDNA, one strand shown
# Method in brief: as §1
# SPIC = target: T2, SPIC (Homo sapiens, UniProt Q8N5J4 1-248); conditions: protein: recombinant; tags: N-terminal GST; dsDNA, one strand shown
# T2 sequence: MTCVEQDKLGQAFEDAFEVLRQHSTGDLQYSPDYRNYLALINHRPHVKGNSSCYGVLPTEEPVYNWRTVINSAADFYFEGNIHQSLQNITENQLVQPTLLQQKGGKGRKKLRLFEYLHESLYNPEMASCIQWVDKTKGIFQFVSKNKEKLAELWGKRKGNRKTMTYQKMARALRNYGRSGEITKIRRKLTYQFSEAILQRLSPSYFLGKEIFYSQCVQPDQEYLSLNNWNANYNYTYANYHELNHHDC
# Method in brief: as §1
# ELF4 = ELF4 (Homo sapiens, UniProt Q99607 1-663); conditions: protein: recombinant; tags: N-terminal GST; dsDNA, one strand shown
# Method in brief: as §1
# ELK4 = target: T3, ELK4 (Homo sapiens, UniProt P28324-2 1-405); conditions: protein: recombinant; tags: N-terminal GST; dsDNA, one strand shown
# T3 sequence: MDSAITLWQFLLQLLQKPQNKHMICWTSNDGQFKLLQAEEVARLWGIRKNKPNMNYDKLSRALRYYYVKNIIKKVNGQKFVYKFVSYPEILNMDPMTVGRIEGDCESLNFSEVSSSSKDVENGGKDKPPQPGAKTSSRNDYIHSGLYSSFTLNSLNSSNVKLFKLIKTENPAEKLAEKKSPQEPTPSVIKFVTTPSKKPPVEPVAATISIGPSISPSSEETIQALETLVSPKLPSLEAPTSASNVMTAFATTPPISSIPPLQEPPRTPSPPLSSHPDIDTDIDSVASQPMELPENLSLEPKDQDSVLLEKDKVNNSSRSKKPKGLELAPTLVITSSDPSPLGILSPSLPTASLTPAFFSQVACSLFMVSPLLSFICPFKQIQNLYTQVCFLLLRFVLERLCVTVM
# Method in brief: as §1
# ETV2 = target: T4, ETV2 (Homo sapiens, UniProt O00321 1-342); conditions: protein: recombinant; tags: N-terminal GST; dsDNA, one strand shown
# T4 sequence: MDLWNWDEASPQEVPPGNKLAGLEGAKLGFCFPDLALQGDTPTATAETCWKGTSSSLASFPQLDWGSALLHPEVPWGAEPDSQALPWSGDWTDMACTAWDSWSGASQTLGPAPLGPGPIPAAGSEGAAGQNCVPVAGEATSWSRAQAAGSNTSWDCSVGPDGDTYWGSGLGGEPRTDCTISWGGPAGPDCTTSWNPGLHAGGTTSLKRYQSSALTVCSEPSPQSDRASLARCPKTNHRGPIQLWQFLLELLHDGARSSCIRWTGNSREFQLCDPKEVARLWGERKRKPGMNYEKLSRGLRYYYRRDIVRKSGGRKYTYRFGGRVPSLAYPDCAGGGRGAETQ
# Method in brief: as §1
# ELF3 = target: T5, ELF3 (Homo sapiens, UniProt P78545 1-371); conditions: protein: recombinant; tags: N-terminal GST; dsDNA, one strand shown
# T5 sequence: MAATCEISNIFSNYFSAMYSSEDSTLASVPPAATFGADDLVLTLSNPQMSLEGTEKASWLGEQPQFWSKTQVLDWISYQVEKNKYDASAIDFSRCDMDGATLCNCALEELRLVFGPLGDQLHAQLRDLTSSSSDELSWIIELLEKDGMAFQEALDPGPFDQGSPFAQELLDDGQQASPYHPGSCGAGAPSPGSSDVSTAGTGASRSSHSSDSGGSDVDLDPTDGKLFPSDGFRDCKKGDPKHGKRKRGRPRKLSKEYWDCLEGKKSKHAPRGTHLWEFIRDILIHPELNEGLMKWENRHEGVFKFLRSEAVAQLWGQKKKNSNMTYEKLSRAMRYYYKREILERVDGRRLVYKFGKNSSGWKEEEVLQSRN
# Method in brief: as §1
# CRX = CRX (Homo sapiens, UniProt O43186 1-299); conditions: protein: recombinant; tags: N-terminal GST; dsDNA, one strand shown
# Method in brief: as §1
# ETV1 = ETV1 (Homo sapiens, UniProt P50549 1-477); conditions: protein: recombinant; tags: N-terminal GST; dsDNA, one strand shown
# Method in brief: as §1
# ERF = target: T6, ERF (Homo sapiens, UniProt P50548 1-548); conditions: protein: recombinant; tags: N-terminal GST; dsDNA, one strand shown
# T6 sequence: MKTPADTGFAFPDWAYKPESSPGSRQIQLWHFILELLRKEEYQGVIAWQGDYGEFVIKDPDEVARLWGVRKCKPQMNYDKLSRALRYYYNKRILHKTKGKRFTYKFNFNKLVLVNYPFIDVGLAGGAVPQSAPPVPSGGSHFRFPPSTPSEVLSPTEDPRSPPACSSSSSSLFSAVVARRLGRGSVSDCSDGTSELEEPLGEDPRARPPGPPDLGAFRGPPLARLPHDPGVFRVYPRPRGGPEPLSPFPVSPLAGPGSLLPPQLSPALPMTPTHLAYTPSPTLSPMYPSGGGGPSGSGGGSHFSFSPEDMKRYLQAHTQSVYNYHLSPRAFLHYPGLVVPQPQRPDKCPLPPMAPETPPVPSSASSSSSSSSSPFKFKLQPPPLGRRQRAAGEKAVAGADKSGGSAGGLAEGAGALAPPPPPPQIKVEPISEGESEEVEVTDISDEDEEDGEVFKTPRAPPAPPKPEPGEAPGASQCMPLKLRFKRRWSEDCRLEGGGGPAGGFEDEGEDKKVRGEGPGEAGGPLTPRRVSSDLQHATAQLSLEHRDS
# Method in brief: as §1
# ETV3L = target: T7, ETV3L (Homo sapiens, UniProt Q6ZN32 1-361); conditions: protein: recombinant; tags: N-terminal GST; dsDNA, one strand shown
# T7 sequence: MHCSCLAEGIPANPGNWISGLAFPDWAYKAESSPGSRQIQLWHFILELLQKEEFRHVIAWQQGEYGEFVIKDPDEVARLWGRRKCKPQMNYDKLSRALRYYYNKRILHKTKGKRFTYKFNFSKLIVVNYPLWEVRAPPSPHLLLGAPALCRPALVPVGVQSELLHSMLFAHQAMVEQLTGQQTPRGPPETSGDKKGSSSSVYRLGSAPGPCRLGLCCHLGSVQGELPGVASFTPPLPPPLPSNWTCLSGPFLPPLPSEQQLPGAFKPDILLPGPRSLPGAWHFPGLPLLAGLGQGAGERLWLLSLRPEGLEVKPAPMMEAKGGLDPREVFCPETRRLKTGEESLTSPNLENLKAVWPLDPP
# Method in brief: as §1
# ETS2 = target: T8, ETS2 (Homo sapiens, UniProt P15036 1-469); conditions: protein: recombinant; tags: N-terminal GST; dsDNA, one strand shown
# T8 sequence: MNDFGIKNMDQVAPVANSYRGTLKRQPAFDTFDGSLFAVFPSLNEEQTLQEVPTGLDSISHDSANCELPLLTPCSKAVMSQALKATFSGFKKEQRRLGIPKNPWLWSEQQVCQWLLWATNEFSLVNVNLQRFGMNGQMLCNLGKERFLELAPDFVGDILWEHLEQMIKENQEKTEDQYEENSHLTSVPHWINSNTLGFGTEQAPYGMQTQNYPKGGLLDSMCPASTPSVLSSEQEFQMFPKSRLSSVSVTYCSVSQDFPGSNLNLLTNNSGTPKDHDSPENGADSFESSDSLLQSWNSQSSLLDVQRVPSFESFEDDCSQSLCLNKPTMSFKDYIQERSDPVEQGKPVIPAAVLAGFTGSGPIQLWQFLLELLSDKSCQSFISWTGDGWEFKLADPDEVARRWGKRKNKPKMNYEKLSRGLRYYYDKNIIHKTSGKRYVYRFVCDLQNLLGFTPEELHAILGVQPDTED
# Method in brief: as §1
# SPDEF = target: T9, SPDEF (Homo sapiens, UniProt O95238 1-335); conditions: protein: recombinant; tags: N-terminal GST; dsDNA, one strand shown
# T9 sequence: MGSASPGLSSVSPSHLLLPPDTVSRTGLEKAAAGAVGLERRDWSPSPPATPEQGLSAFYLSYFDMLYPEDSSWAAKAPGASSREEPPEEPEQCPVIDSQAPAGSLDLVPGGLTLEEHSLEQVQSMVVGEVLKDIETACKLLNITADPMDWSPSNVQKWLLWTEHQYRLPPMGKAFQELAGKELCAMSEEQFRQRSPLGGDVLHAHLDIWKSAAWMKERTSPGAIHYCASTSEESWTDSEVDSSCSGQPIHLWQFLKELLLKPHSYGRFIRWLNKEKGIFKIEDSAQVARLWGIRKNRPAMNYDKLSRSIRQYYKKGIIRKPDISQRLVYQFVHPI
# Method in brief: as §1
# ETV7 = target: T10, ETV7 (Homo sapiens, UniProt Q9Y603 1-341); conditions: protein: recombinant; tags: N-terminal GST; dsDNA, one strand shown
# T10 sequence: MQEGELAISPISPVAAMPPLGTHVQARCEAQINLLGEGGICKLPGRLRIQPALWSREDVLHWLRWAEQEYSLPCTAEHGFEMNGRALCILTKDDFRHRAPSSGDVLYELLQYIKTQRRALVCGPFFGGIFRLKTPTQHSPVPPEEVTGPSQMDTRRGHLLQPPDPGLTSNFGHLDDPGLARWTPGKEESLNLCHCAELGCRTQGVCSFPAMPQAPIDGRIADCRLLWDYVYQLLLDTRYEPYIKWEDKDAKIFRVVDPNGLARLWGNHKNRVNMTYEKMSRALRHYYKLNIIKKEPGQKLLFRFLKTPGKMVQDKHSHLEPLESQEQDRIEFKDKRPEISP
# Method in brief: as §1
# ELF5 = target: T11, ELF5 (Homo sapiens, UniProt Q9UKW6-2 1-255); conditions: protein: recombinant; tags: N-terminal GST; dsDNA, one strand shown
# T11 sequence: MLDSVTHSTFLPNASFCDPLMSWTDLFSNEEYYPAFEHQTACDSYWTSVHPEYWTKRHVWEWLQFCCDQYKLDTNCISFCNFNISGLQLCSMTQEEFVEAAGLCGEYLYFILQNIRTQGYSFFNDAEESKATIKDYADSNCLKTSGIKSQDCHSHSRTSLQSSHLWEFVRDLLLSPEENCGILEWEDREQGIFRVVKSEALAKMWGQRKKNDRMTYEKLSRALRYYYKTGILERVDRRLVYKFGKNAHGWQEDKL
# Method in brief: as §1
# ETV3 = target: T12, ETV3 (Homo sapiens, UniProt P41162-2 1-143); conditions: protein: recombinant; tags: N-terminal GST; dsDNA, one strand shown
# T12 sequence: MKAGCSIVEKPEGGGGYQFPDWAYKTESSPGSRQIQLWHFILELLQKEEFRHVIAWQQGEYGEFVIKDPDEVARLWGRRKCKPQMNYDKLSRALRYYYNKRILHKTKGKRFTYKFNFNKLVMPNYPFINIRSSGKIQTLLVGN
# Method in brief: as §1
# ETV6 = ETV6 (Homo sapiens, UniProt P41212 1-452); conditions: protein: recombinant; tags: N-terminal GST; dsDNA, one strand shown
# Method in brief: as §1
# ELF4, sequence (Q99607 whole entry): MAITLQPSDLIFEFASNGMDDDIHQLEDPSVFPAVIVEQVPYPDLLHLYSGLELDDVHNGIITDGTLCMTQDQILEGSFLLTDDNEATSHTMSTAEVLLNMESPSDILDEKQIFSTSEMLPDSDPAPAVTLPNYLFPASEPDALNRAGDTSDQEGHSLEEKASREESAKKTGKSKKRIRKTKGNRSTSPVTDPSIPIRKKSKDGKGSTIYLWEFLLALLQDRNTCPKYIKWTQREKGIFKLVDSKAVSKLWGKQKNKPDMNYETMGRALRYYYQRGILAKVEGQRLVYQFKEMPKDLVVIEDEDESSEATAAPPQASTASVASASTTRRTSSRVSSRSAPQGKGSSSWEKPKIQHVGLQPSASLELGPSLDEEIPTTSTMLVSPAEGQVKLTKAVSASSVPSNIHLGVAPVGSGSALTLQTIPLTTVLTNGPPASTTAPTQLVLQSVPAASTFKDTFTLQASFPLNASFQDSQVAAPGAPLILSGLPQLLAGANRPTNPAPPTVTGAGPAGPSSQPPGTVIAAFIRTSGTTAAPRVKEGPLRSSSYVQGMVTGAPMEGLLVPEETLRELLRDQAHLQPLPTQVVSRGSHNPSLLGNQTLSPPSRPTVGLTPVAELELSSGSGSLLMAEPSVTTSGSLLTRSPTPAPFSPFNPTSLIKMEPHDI
# CRX, sequence (O43186 whole entry): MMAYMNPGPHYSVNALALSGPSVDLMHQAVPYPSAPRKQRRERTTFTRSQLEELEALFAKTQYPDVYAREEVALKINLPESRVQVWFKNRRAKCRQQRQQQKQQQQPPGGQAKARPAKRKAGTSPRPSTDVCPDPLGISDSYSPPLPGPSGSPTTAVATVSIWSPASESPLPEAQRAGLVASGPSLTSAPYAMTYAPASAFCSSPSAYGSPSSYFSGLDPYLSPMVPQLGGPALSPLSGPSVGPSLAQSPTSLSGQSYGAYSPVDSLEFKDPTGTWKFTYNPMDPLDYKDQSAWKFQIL
# ETV5, sequence (P41161 whole entry): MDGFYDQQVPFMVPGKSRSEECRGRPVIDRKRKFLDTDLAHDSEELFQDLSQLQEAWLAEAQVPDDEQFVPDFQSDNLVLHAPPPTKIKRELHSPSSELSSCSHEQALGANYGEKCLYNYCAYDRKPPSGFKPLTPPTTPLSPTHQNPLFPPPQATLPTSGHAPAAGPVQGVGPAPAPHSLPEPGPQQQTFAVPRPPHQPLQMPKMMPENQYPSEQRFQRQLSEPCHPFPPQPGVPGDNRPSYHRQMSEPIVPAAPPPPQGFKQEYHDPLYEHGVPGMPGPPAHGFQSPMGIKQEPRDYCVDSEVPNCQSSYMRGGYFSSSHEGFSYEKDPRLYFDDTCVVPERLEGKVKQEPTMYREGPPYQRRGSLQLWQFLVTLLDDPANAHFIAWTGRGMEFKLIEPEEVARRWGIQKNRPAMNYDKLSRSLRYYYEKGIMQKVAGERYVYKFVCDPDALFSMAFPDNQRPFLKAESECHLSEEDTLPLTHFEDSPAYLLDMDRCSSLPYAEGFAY
# ETV6, sequence (P41212 whole entry): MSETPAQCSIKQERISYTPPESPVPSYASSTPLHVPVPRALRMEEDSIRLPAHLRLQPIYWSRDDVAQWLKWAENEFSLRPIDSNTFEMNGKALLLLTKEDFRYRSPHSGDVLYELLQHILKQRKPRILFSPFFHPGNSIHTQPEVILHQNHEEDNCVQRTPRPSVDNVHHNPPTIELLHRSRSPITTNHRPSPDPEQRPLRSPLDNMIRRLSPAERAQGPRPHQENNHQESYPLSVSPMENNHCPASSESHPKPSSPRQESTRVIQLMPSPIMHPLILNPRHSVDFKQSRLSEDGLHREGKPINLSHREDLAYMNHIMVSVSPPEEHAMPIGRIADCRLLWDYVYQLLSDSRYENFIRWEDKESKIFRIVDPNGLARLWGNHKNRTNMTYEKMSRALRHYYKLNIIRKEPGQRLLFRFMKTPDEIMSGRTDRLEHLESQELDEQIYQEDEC
# HSF1, sequence (Q00613 whole entry): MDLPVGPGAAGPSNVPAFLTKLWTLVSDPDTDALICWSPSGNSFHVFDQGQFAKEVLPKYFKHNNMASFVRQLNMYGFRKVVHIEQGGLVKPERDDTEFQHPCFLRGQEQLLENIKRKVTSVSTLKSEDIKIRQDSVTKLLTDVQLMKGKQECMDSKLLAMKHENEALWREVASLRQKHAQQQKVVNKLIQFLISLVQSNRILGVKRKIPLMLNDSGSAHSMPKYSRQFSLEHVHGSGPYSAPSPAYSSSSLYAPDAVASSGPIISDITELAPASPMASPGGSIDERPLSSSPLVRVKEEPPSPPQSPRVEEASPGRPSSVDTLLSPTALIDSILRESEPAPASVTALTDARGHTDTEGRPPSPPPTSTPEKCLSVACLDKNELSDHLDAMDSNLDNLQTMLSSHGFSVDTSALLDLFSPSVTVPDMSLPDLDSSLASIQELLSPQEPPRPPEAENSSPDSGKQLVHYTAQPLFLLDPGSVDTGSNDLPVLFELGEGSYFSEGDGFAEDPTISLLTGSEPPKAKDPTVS
# ETV1, sequence (P50549 whole entry): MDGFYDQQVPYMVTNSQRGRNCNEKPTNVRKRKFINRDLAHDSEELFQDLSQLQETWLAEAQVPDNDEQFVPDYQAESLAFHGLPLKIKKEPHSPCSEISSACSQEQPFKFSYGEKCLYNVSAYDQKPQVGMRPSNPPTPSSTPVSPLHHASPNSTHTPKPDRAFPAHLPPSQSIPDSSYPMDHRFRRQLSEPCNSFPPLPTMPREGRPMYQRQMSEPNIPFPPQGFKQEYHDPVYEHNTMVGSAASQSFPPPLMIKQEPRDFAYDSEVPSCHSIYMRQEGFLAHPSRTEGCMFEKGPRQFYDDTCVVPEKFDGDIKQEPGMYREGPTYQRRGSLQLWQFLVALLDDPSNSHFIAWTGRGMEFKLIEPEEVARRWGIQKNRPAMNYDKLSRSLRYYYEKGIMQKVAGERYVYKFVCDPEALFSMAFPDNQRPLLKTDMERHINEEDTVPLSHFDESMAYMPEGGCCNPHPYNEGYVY
sequence,measurement,setting,value
GAATTT,binding signal,FEV,"1.19 fold enrichment (6-mer frequency, TF over GST control)"
same,binding signal,ETV5,"1.26 fold enrichment (6-mer frequency, TF over GST control)"
same,binding signal,HSF1,"1.7 fold enrichment (6-mer frequency, TF over GST control)"
same,binding signal,SPIC,"1.39 fold enrichment (6-mer frequency, TF over GST control)"
same,binding signal,ELF4,"1.25 fold enrichment (6-mer frequency, TF over GST control)"
same,binding signal,ELK4,"1.31 fold enrichment (6-mer frequency, TF over GST control)"
same,binding signal,ETV2,"1.14 fold enrichment (6-mer frequency, TF over GST control)"
same,binding signal,ELF3,"1.13 fold enrichment (6-mer frequency, TF over GST control)"
same,binding signal,CRX,"1.39 fold enrichment (6-mer frequency, TF over GST control)"
same,binding signal,ETV1,"1.24 fold enrichment (6-mer frequency, TF over GST control)"
same,binding signal,ERF,"1.27 fold enrichment (6-mer frequency, TF over GST control)"
same,binding signal,ETV3L,"1.21 fold enrichment (6-mer frequency, TF over GST control)"
same,binding signal,ETS2,"1.28 fold enrichment (6-mer frequency, TF over GST control)"
same,binding signal,SPDEF,"1.23 fold enrichment (6-mer frequency, TF over GST control)"
same,binding signal,ETV7,"1.29 fold enrichment (6-mer frequency, TF over GST control)"
same,binding signal,ELF5,"1.3 fold enrichment (6-mer frequency, TF over GST control)"
same,binding signal,ETV3,"1.29 fold enrichment (6-mer frequency, TF over GST control)"
same,binding signal,ETV6,"1.2 fold enrichment (6-mer frequency, TF over GST control)"
